Sampled rows, rich in hits. Any-hit rate of the full collection: about 10%.
PTEN del growth: growth suppression of PTEN-null HCT116, primary screen, cell-based, CellTiter-Glo. AID 827, 2007. HCT116 PTEN-null viability, 60 h; stronger effect = lower value. viability, % at 10 µM. hit rate 1.2% among 140,000;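 active = viability at or below a set limit, 4 SD under the median of all tested compounds, cut at about 3.7% in these data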;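 note: PTEN knockout HCT116 line with beta catenin targeted HCT116 as companion control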
Lmaj promast: Leishmania major promastigote growth inhibition, primary screen; Leishmania major promastigotes, resazurin fluorescence viability; hit rate 9% among 200,000; inhibition, % at 10 µM; in the data active = inhibition above about 50%;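 note: promastigotes grown with compound for 44 hours at 28 °C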
p97 inhibitor: inhibitors of human p97 ATPase, primary screen, biochemical. Transitional endoplasmic reticulum ATPase (Homo sapiens), P55072. recombinant p97 ATPase, Kinase-Glo ATP luminescence, 3 h. inhibition, % at 8 µM. hit rate 0.42% among 220,000; in the data active = inhibition above about 15%
Insulin prom inh: inhibitors of insulin promoter-driven GFP, primary screen, imaging, TRM-6 cells (human fetal islet line), eGFP reporter, cell count. inhibition, % at 2 µM. hit rate 0.9% among 130,000. reporter expression induced with tamoxifen;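 active = inhibition above the mean plus 3 SD, with well images judged a real hit on visual review, cut at about 60% in these data, passing the limit was not always enough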
bCat KO growth: primary screen for growth suppressors in beta-catenin knockout HCT116 cells (colon tumor, human) | HCT116 beta-catenin knockout viability, CellTiter-Glo, 60 h; stronger effect = lower value | viability, % at 10 µM | hit rate 1.5% among 140,000;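 active = viability at or under a set limit, the compound median less 4 SD, cut at about 6% in these data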
ROMK mod: ROMK potassium channel modulators, primary screen, cell-based, thallium flux, MLSMR library; ATP-sensitive inward rectifier potassium channel 1 (Homo sapiens), P48048; Tet-inducible ROMK, thallium flux fluorescence; actives lie on both sides; B-score at 10 µM; hit rate 2% among 130,000;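 active = signal ratio slope over the read window, or its plate-corrected B-score, at least 3 SD from the plate mean, either direction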;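 note: B-score of the F/F0 ratio slope over 7 to 12 s after thallium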
Target sequence (P48048 whole entry, looked up): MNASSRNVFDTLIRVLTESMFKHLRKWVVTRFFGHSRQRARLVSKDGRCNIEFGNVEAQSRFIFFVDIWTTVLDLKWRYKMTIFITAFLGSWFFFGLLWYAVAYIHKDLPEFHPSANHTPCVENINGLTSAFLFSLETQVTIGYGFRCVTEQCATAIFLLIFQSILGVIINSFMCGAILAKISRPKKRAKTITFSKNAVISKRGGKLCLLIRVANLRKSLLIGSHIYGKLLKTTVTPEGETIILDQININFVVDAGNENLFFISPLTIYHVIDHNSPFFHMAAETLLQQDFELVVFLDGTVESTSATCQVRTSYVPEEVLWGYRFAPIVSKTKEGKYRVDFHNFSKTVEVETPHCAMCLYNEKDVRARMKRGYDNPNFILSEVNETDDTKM
Numbers stand for hits; 0 = inactive; - = no result given.

SMILES	PTEN del growth	Lmaj promast	p97 inhibitor	Insulin prom inh	bCat KO growth	ROMK mod
O/N=C\c1cccn1-c1ccc(Br)cc1	0	0	0	0	0	0
O=C(O)c1cccc(-n2cccc2/C=C2/NC(=O)N(c3cccc(Cl)c3)C2=O)c1	-	-	0	-	-	0
O=C(c1cccnc1)N1N=C(c2cccs2)CC1c1ccc(F)cc1 (centres undefined)	-	0	0	0	-	0
CC(=O)Nc1ccc(S(=O)(=O)Oc2ccc(C=O)cc2)cc1	0	78	0	0	0	-
CCc1nc(N=Nc2c(O)[nH]c3ccccc23)c2c3c(sc2n1)CCC3	0	82.5	0	0	0	0
COC(=O)c1c(C)n(-c2ccccc2)c2ccc(O)cc12	0	0	0	0	0	0
Fc1ccc(NC(=S)NCCN2CCOCC2)cc1	-	0	0	0	-	0
CCc1ccc(S(=O)(=O)Nc2ccc(N3CCN(C)CC3)cc2)cc1	-	-	0	-	-	-
COc1ccccc1Nc1nc(N)nc(CN2CCC(C)CC2)n1	-	0	0	0	-	0
CC1CCC(C(C)C)C(OC(=O)CSc2n[nH]c(=O)[nH]c2=O)C1 (centres undefined)	0	0	0	0	0	0
Cc1[nH]n(C2=NCCS2)c(=O)c1N=Nc1cccc(C(F)(F)F)c1	-	99	0	0	-	0
CSc1nc(-c2ccccc2)[nH]c(=S)c1C(C)=O	0	0	0	0	0	4.73
COc1ccc(C(C(=O)NC2CCCC2)N(Cc2ccccc2)C(=O)CNC(=O)c2ccco2)cc1 (centres undefined)	0	66.7	0	0	0	0
COc1ccc2nc(Nc3nc(CSc4ccc(C)cc4)cc(=O)[nH]3)nc(C)c2c1	-	65	0	-	-	0
COc1ccc(C2c3[nH]c4ccccc4c3CCN2C(=O)c2cn3ccccc3n2)c(F)c1 (centres undefined)	-	53.0	0	-	-	0
Cc1cc(C)c2c(N)c3cccc(C)c3nc2n1	2.5	100	0	-	2.5	-
O=C(C1CCCN(Cc2ccncc2)C1)N1CCc2ccccc2C1 (centres undefined)	0	91	0	-	0	-
Fc1ccc(Nc2c(-c3ccco3)nc3ccccn23)cc1	0	66	0	0	0	-
Cc1cc(C)cc(NC(=O)/C=C/c2ccc([N+](=O)[O-])s2)c1	0	82	0	-	0	0
CCOC(=O)c1c(C)n(C)c2ccc(OCC(O)CN(CC)CC)cc12 (centres undefined)	0	99	0	-	0	-
CCCOc1ccc2oc(=O)c3c(c2c1)CCCN3C(=O)CN(C)Cc1ccccc1	0	58	0	0	0	-
O=C(NCc1ccccn1)c1ccc(CNS(=O)(=O)c2ccc(F)cc2)cc1	0	0	0	0	0	-
CCc1ccc2nc(N=C(N)N)nc(C)c2c1	-	96	0	-	-	0
C/C(=N\N=C1\NC(=O)CC(C(=O)O)S1)c1ccc(F)cc1 (centres undefined)	0	52	0	0	0	0
Cc1cc(OC(=O)C(C)(C)C)c([N+](=O)[O-])c(=O)[nH]1	-	0	0	0	-	-
SMILES	PTEN del growth	Lmaj promast	p97 inhibitor	Insulin prom inh	bCat KO growth	ROMK mod
Cc1nc([N+](=O)[O-])c(Br)n1Cc1ccc(Cl)c(Cl)c1	-	100.5	0	0	-	0
O=S(=O)(/N=C(/Nc1ccc(Cl)cc1Cl)c1ccccc1)c1cccs1	-	0	0	-	-	0
CC(=O)N(c1cccc(Cl)c1)c1nc(C)cc(C)c1C#N	-	-	0	-	-	0
COc1ccc(-c2cn[nH]c2-c2ccc(OCc3ccc(F)cc3)cc2O)cc1OC	-	-	0	-	-	-
Cn1c(=O)oc2cc(S(=O)(=O)N3CCN(c4ccc(F)cc4)CC3)ccc21	0	60	0	70	0	-
Cc1ccc(C(=O)n2nnc3ccccc32)cc1	-	0	0	0	-	0
COc1ccc(NC(=O)NC(C)(C(F)(F)F)C(F)(F)F)cc1	0	0	0	0	0	-
CCCc1c2ccccc2nc2ccccc12	0	0	0	85	0	0
CCc1ccc(C(=O)NN(C(=O)c2ccc(CC)cc2)C(C)(C)C)cc1	0	98	0	0	0	-
C/C(CC(=O)NC1CCCC1)=N\NC(=O)Cc1csc(N)n1	0	0	0	0	0	0
CCC(C)NCCOCCSc1ccc(Cl)cc1 (centres undefined)	0	97	0	0	0	0
Fc1ccc(/C=C2\CCCC3=C2Nc2ncnn2C3c2ccc(F)cc2)cc1 (centres undefined)	1.8	73.2	0	0	2.0	-
O=C(COc1ccc([N+](=O)[O-])cc1)Nc1ccc2c(c1)OCO2	-	0	0	-	-	0
CCOc1ccc(CCNC(=O)CCCN2C(=O)c3ccccc3C2=O)cc1OCC	0	0	0	0	0	-
Cn1c(=O)c2c(nc(NCCCN3CCOCC3)n2Cc2cccc(Cl)c2)n(C)c1=O	-	98	0	0	-	0
CC(=O)N(C)c1nc(N)n(-c2ccccc2)n1	-	0	0	-	-	0
CCN(CC(=O)Nc1cccc(OC)c1)C(=O)c1ccc(C)s1	0	0	0	0	0	0
O=c1c2cc(NC(=S)NC3CCN(Cc4ccccc4)CC3)ccc2nc2n1CCCCC2	-	54.3	0	0	-	0
COc1ccc2c(c1)C(=O)N(c1ccccc1)C(=O)C2	0	0	0	0	0	-
CCOc1ccc(/C=N/Nc2cc(=O)n(C)c(=O)n2C)cc1	0	71	0	0	0	0
COc1ccccc1C(c1nnnn1Cc1ccccc1)N1CCN(c2nc3ccccc3s2)CC1 (centres undefined)	0	91	0	0	0	-
COc1ccc(C2CC(c3ccccc3)=NN2C(=O)COC(=O)C2(C)CC2(Cl)Cl)cc1 (centres undefined)	-	60	0	0	-	-
COc1ccc(-n2c(Cc3cccn3C)nnc2SCC(=O)Nc2ccc(C)cc2)cc1	0	0	0	-	0	-
CCN(CC)CCCN=Cc1c(O)n(-c2ccccc2C)c(=O)c2ccccc12	-	-	0	-	-	-
CNC(=O)NC(=O)CSc1ccc(NC(C)=O)cc1	0	0	0	-	0	-
SMILES	PTEN del growth	Lmaj promast	p97 inhibitor	Insulin prom inh	bCat KO growth	ROMK mod
Cc1ccc(/C=C2\CCCC3=C2NC(=S)NC3c2ccc(C)cc2)cc1 (centres undefined)	0	0	0	0	0	0
CN(C)S(=O)(=O)c1cc(NC(=O)COC(=O)c2ccc3c(c2)OCO3)ccc1Cl	0	0	0	-	0	-
CCOc1cc(C)c(Cl)cc1S(=O)(=O)NCc1ccc2c(c1)OCO2	0	100	0	0	0	0
CCOC(=O)CNC(=S)N1CCn2c(nc3ccccc32)C1	-	0	0	0	-	0
CN(CC(=O)Nc1ccc(S(=O)(=O)N2CCCC2)cc1)Cc1cccc(Cl)c1Cl	0	99	0	0	0	0
Fc1ccc2c(c1)/C(=N/Nc1ccccn1)CCS2	-	55	0	-	-	0
CCc1ccc(OCC(=O)N(CC)CC)cc1	-	0	0	-	-	0
Cc1ccc(-n2c(-c3ccccc3)c[n+]3c2CCc2ccccc2-3)c(C)c1	-	100.5	0	0	-	0
Cc1csc(NC(=O)c2nn(C)c(C)c2[N+](=O)[O-])n1	0	0	0	0	0	0

Compound activity from PubChem.
